Assay outcomes: PubChem BioAssay, several laboratories
Most compounds without a hit are left out; they make up all but 1.5% or so of the library.
IDE cell activ = human IDE activators in live cells, primary screen, fluorescence polarization, HEK cells, FAbeta-B substrate; activation, % at 5.96 µM; Insulin-degrading enzyme (Homo sapiens), P14735; AID 493087, 2011; hit rate 0.073% among 340,000; FAbeta-B cleavage; 0% vehicle, 100% cell-free pure enzyme wells;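 active = activation above the mean of all tested compounds plus 3 SD, set per screening campaign, cut at about 17% in these data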
Target sequence (P14735 whole entry, looked up): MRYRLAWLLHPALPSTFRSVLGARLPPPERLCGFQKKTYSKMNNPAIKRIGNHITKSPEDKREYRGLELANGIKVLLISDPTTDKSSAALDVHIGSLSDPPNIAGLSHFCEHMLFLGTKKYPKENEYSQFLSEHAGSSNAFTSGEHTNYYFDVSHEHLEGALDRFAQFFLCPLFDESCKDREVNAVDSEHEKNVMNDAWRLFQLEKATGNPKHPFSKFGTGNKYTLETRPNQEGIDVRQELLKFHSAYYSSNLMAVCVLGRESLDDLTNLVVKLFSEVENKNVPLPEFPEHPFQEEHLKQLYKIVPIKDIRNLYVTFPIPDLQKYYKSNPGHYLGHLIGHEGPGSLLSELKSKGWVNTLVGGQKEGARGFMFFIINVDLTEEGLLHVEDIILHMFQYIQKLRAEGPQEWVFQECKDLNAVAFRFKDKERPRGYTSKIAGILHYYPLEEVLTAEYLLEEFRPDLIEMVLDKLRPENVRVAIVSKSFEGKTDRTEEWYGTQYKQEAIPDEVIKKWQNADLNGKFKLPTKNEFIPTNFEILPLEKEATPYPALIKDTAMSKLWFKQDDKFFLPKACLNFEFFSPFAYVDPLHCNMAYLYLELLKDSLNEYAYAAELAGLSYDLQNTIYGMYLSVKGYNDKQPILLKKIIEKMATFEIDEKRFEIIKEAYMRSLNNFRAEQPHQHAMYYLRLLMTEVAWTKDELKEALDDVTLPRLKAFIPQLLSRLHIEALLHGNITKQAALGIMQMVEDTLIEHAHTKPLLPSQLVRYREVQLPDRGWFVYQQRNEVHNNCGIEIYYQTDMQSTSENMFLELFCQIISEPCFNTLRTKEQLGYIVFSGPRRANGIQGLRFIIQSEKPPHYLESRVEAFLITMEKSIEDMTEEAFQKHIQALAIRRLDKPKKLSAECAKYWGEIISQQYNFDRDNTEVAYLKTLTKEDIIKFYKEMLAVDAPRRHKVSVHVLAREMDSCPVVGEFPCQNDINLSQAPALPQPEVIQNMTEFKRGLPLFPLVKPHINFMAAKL
IDE inh = human IDE inhibitors in live cells, primary screen, fluorescence polarization, HEK cells, FAbetaB substrate | FAbetaB cleavage | inhibition, % at 5.59 µM | hit rate 0.41% among 320,000 | AID 434962, 2010;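 active = percent inhibition above the average of all tested compounds plus 3 SD, set per screening campaign, cut at about 16% in these data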;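 note: IDE supplied by intact live HEK cells; FP after avidin binding of uncleaved biotin substrate so inhibition keeps polarization high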
MEX-5 binding = MEX-5 zinc finger RNA-binding disruptors – biochemical, C. elegans, fluorescence polarization, MLPCN library, primary screen; Zinc finger protein mex-5 (Caenorhabditis elegans), Q9XUB2; MEX-5/FITC-TCR2 RNA binding; stronger effect = lower value; activity score (negative = inhibition of binding), % at 10 µM; hit rate 0.38% among 300,000; AID 1832, 2009;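 active = inhibition past about -25% in most replicates, and total fluorescence under double the plate's negative control median, limit read from the data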
MCL1 BIM primary = inhibitors of MCL1 binding to BIM-BH3, primary screen, biochemical, fluorescence polarization; AID 2057, 2009; Induced myeloid leukemia cell differentiation protein Mcl-1 (Homo sapiens), Q07820; hit rate 0.68% among 320,000; GST-MCL1 / FITC-Bim-BH3 fluorescence polarization; inhibition, % at 10.9 µM;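 active = inhibition above the mean inhibition of all tested compounds plus 3 SD, set per campaign, cut at about 40% in these data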;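 note: higher means more loss of mP so more displacement of Bim peptide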
Bcl-xL primary = inhibitors of human Bcl-xL, primary screen, biochemical, fluorescence polarization, HTS; Bcl-2-like protein 1 (Homo sapiens), Q07817; GST-Bcl-xL / FITC-Bim BH3 peptide fluorescence polarization; inhibition, % at 10.9 µM; hit rate 0.7% among 320,000;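 active = inhibition above the mean of all tested compounds plus 3 SD, cutoff set per campaign, cut at about 30% in these data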;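 note: inhibitors lower millipolarization by displacing the labeled peptide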
GLD-1 RNA inh = GLD-1/TGE RNA complex disruptors, primary screen, biochemical, fluorescence polarization; AID 2280, 2010; inhibition, % at 5.96 µM; purified GLD-1 + fluorescein TGE RNA; Female germline-specific tumor suppressor gld-1 (Caenorhabditis elegans), Q17339; hit rate 0.44% among 320,000;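 active = percent inhibition above a per-plate cutoff, the plate mean of test compounds plus 3 SD, cut at about 30% in these data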
IDE inh confirm = human IDE inhibitors in live cells, confirmation, fluorescence polarization, HEK cells, FAbetaB substrate | shares compounds with IDE inh | FAbetaB cleavage | inhibition, % at 5.59 µM | hit rate 51% among 1,200 | AID 435028, 2010;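 active = mean inhibition across triplicate wells above the cutoff set by the earlier primary insulin-degrading enzyme screen, cut at about 16% in these data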
HEK cytotox = cytotoxicity in HEK cells, cytotoxicity control for IDE inhibitor project, cell-based, luminescence; AID 449730, 2010; hit rate 28% among 1,200; inhibition, % at 5.59 µM; shares compounds with IDE inh; HEK293 cytotoxicity, ATP luminescence; in the data active = inhibition above about 22%
FP fluor counter = fluorescent or optically active artefacts, dose response, artefact control for IDE inhibitor project, biochemical, fluorescence polarization; shares compounds with IDE inh; FP counterscreen for fluorescent artifacts, IDE probe project; IC50, µM; 30 tested, under 10 active; call rule not given here
Large screens that a line does not name were inactive (follow-up assays come after a bar, where shown).

CC(=O)Nc1ccc(NC(=O)C(C)OC(=O)CNS(=O)(=O)c2cccc(Cl)c2)cc1 (stereo not given)	none
CCCCCCNC(=O)N[C@H](C(=O)NCCC[C@H]1CN2C(=NC[C@H]2C)N1CCC(c1ccccc1)c1ccccc1)C(C)O (stereo not given in full)	IDE inh 16.4 (no result: MEX-5 binding) | IDE inh confirm inactive | HEK cytotox 37.7
C[C@@H]1C=C(C(=O)NCc2nc3ccccc3[nH]2)O[C@H](OCCCCO)C1	IDE inh 17 | IDE inh confirm inactive | HEK cytotox inactive
O=c1[nH]c(/C=C\c2cccc(O)c2)nc(O)c1[N+](=O)[O-]	none
COc1ccc(C2CC(c3cccs3)=NN2C(=O)CSc2nc(=O)n3ccccc3n2)cc1 (stereo not given)	IDE inh 16.8 | IDE inh confirm inactive | HEK cytotox inactive
CCN(CC)C(=O)c1ccccc1NS(C)(=O)=O	none
O=C(NCc1ccccn1)c1cc(-c2ccc(Cl)cc2)oc1C(F)(F)F	IDE inh 16.5 (no result: IDE cell activ) | IDE inh confirm inactive | HEK cytotox inactive
O=c1c2[nH]c3ccccc3c2ncn1CCCn1ccnc1	none
CCCCN1C(=O)c2cccc3cc(O)cc(c23)C1=O	IDE inh 21 | IDE inh confirm 28 | HEK cytotox inactive
Cc1ccc2[nH]c3c(NCCCN4CCCC4=O)ncnc3c2c1	IDE inh 17.9 | IDE inh confirm inactive | HEK cytotox inactive
CN1CCS/C1=C/C=C1\SC(=S)N(CC(=O)O)C1=O	IDE inh 59.8, MEX-5 binding inconclusive | IDE inh confirm 74.6 | HEK cytotox inactive
Cc1ccc(CSc2ccc(S(=O)(=O)N3CCCC3)cn2)cc1	none (no result: MEX-5 binding)
COc1ccc(-c2cc3cc(OC)c(OC)cc3c(C)n2)cc1	none
ClC1(Cl)CC1CSc1nc2ccccc2[nH]1 (stereo not given)	none
O=C(N/N=C/C1=C(N2CCOCC2)C(=C\c2ccccc2)/CC1)Nc1ccccc1	none
O=C(Nc1ccc(C(F)(F)F)cc1Cl)c1ccc(Cn2cc(Br)cn2)o1	IDE inh 16.7 | IDE inh confirm inactive | HEK cytotox inactive
CCOc1cc(Br)cc(/C=C2\SC(=Nc3ccccc3)NC2=O)c1O	IDE inh 22.2 | IDE inh confirm 27.3 | HEK cytotox inactive
CC(=O)N1CCc2ccc(NC(=O)c3c(-c4c(Cl)cccc4Cl)noc3C)cc21	none
Cc1cc(NC(=O)c2ccco2)ncc1NC(=O)CCc1ccccc1	none
CCC(C(=O)NC1CCCC1)N(C(=O)Cn1nnc(-c2ccc(C)o2)n1)c1cccc(OC)c1 (stereo not given)	none
CC(=O)C1=C(C)NC(SCSc2ccccc2)=C(C#N)C1c1cccnc1 (stereo not given)	IDE inh 21.2 (no result: IDE cell activ) | IDE inh confirm inactive | HEK cytotox inactive
Cc1ccc2[nH]c3c(NCc4ccco4)ncnc3c2c1	IDE inh 64.8 | IDE inh confirm 53.2 | HEK cytotox 53.1
COC(=O)c1ccc(/C=C(\C#N)c2nc3ccccc3s2)cc1	IDE inh 32 | IDE inh confirm inactive | HEK cytotox inactive
Cc1ccc(-c2cc(C(=O)Nc3ccc(S(=O)(=O)N4CC(C)OC(C)C4)cc3)[nH]n2)c(O)c1 (stereo not given)	IDE inh 20 | IDE inh confirm inactive | HEK cytotox 32
COC(=O)c1ccc(/C=N\N2CCN(c3ccccc3)CC2)cc1	none (no result: IDE inh, MCL1 BIM primary, Bcl-xL primary, GLD-1 RNA inh)
O=c1[nH]c2cc(Br)cnc2nc1/C=C(\O)c1ccc(F)cc1	IDE inh 25.5 | IDE inh confirm 65.4 | HEK cytotox inactive
O=C1NC(=S)N(C(=O)c2ccc(F)cc2)/C1=C/c1ccccc1	IDE inh 27.7 | IDE inh confirm 31.9 | HEK cytotox inactive
Fc1ccc2[nH]c3c(N4CCN(c5ccccc5)CC4)ncnc3c2c1	IDE inh 50.4 | IDE inh confirm 33.5 | HEK cytotox 55.1
COc1ccc(-n2c(Cc3cc(=O)[nH]c(=O)[nH]3)nnc2SCC(=O)Nc2cc(C(F)(F)F)ccc2Cl)cc1	none
S=c1nccc(-c2cccs2)[nH]1	IDE inh 19.7 | IDE inh confirm inactive | HEK cytotox inactive
C=CCNc1ncnc2c1[nH]c1ccc(Cl)cc12	IDE inh 30 | IDE inh confirm inactive | HEK cytotox 47
CCOc1cccc(=O)c2c(C)n(Cc3ccccc3)c(C)c12	none
O=C1/C(=C\c2ccc(O)cc2)SC(=S)N1Cc1ccccc1	IDE inh 76.8 | IDE inh confirm 137.2 | HEK cytotox inactive
Cc1ccccc1N=Nc1ccc(O)c2ncccc12	none
O=C(CSc1nc2[nH]ncc2c(=O)n1-c1ccccc1Cl)N1CCCC1	IDE inh 18.5 | IDE inh confirm inactive | HEK cytotox inactive
CC(C)CN(C(=O)c1ccc(=O)n(C)n1)c1nc2ccccc2s1	none
COCc1nc2ccccc2n1Cc1ccccc1	none
CCOc1ccc2[nH]c3c(N4CCN(C(=O)c5ccco5)CC4)ncnc3c2c1	IDE inh 40.2 (no result: IDE cell activ) | IDE inh confirm 16.1 | HEK cytotox inactive | FP fluor counter inactive
CN1CCS/C1=C/C=C1/SC(=S)N(Cc2ccccc2)C1=O	IDE inh 105.2 | IDE inh confirm 81.8 | HEK cytotox inactive
O=C(NCc1ccncc1)c1cc(-c2ccc(Cl)cc2)oc1C(F)(F)F	none
Cc1cc(/C=C2\NC(=S)N(C)C2=O)ccc1N1CCCC1	IDE inh 88 | IDE inh confirm 96 | HEK cytotox inactive
N#C/C(=N/Nc1ccc(OC(F)(F)F)cc1)C(N)=S	none
Nc1c(SCCC(=O)O)ccc2c1C(=O)c1ccccc1C2=O	IDE inh 16.8 | IDE inh confirm inactive | HEK cytotox inactive
CNC(=O)C(=O)NCC1OCCCN1S(=O)(=O)c1ccc(F)cc1C (stereo not given)	none
